These results are taken from PubChem BioAssay (NCI).

The structures appear in SMILES notation. The panel holds about 83,000 compounds, 20% with a hit somewhere; the sample as a whole holds those more often.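 Testing used 96-well plates and a 48-hour single-concentration exposure. Example: -40 means 40% of the starting cells died.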 A number with no mark means an inactive call. The source made the active and inactive calls. How the source made its calls: active means growth percent below 10; inactive means the rest.

The subject of this test is UO-31 renal. Briefly: NCI-60 one-dose screen, 48 h (100 = growth as untreated, 0 = no growth, -100 = all killed). The following applies: 10 µM unless noted.
For `COc1ccc(-c2csc(NC(=O)CN3CCN(c4cc5c(cc4F)c(=O)c(C(=O)O)cn5C4CC4)CC3)n2)cc1`, the growth is 21%.

As to `O=C(O)c1ccc(=O)[nH]n1`, the growth is 88.3%.

For `COc1ccc(-c2cc(NC(=O)Nc3ccc(O)cc3)no2)cc1`, the growth is 41.9%.

Consider `CCN(CC)CCCNc1cc(OC)cc2nc3cc(Cl)ccc3nc12`, for which the growth was -86.7% (active).

With `Clc1nc(Cl)c2c3c(sc2n1)CCCC3`, the growth was 65.6%.

As to `CNCCCn1c2c(c3ccc([N+](=O)[O-])cc3c1=O)C(=O)c1cc(OC)cnc1-2`, the growth was -78.4% (active).

As to `C=C1CC2(OC1=O)C(=O)Nc1ccccc12` (centres undefined), the growth is 19.7%.

As to `CN1CCN(Cc2ccc(NC(=O)c3cncc(C#Cc4c(N)ncc5ccc(C#N)cc45)c3)cc2C(F)(F)F)CC1`, the growth is -88.5% (active).

Take `O=C1O[C@H]([C@H](O)CO)C(O)=C1O`: the growth was 99.8%.

On to `COC(=S)SCN(CSC(=S)OC)c1ccc(Cl)cc1`, for which the growth is 66.5%.

In the case of `Cc1ccc(/C=C2\Oc3cc(OCC(=O)c4ccc(Cl)cc4)ccc3C2=O)cc1`, the growth was 73.6%.

Consider `CCN(C(=O)CN1CCN(c2cc3c(cc2F)c(=O)c(C(=O)O)cn3C2CC2)CC1)c1nc(-c2ccc(OC)cc2)cs1`, for which the growth is 33%.

Turning to `OC(c1cc(-c2ccccc2)nc2ccc(Cl)cc12)C1CCCCN1` (centres undefined), the growth is 20.5%.

With `CC#CC#Cc1cccc(=O)o1`, the growth is 40.7%.

For `CNCc1cccc2c1OCCOCCOCCN(C)S(=O)(=O)c1ccc(cc1)-c1cnc(N)c(n1)C(=O)N2`, the growth was 36.5%.

`CCCCCCCCCCCCCCCCCCSC1=CC(=O)C(OC)=C(OC)C1=O`: the growth is 76.6%.

As for `CC1=C(C)C(=O)OC([C@](C)(O)[C@]2(O)CC[C@@]3(O)[C@@H]4C[C@H]5O[C@]56CC=CC(=O)[C@]6(C)[C@H]4CC[C@]23COC(=O)c2ccc(C)o2)C1` (some centres undefined), the growth is -96.6% (active).

Turning to `O=C1C[C@H](Sc2nc(-c3ccc(F)cc3)cc(C(F)(F)F)n2)[C@H]2CO[C@@H]1O2`, the growth was 88.3%.

As to `C=C1CC[C@@H]2[C@](C)(COC(C)=O)[C@H](OC(C)=O)CC[C@@]2(C)[C@@H]1CC(Nc1ccc(S(=O)(=O)Nc2nc(C)cc(C)n2)cc1)C1=CCOC1=O` (some centres undefined), the growth is 71.2%.

In the case of `COc1ccc(S(=O)(=O)NCCNc2nccc(-c3c(-c4cccc([N+](=O)[O-])c4)nc4sccn34)n2)cc1`, the growth was 49.3%.

As to `O=C(Nc1ccc(Nc2cc(Nc3ccccc3)ncn2)cc1)Nc1cc(C(F)(F)F)ccc1F`, the growth is 65.6%.

`COc1ccc(/C=C/C(=O)c2c(O)c(C)c(O)c3c2OC2=CC(O)=C(C(C)=O)C(=O)[C@]23C)cc1`: the growth was -22.5% (active).

Turning to `C=C(C[n+]1ccccc1)[C@@H]1CC[C@]2(C(=O)OC)CC[C@]3(C)[C@H](CC[C@@H]4[C@@]5(C)CC[C@H](O)C(C)(C)[C@@H]5CC[C@]43C)[C@@H]12`, the growth was 74%.

Take `CCCCCCCCCCCCNC(=O)[C@H]1CSC(c2ccc(OC)c(F)c2)N1` (some centres undefined): the growth was -99.9% (active).

Regarding `COc1ccccc1N1CCN(CCn2c(=O)c3c(c4ccccc4n3C)n(C)c2=O)CC1`, the growth was 77.6%.

For the compound `CC(C)[C@H]1COC(=O)N1[C@@H]1C(=O)N([C@@H](CCC(=O)N2CCN(C3CCCC3)CC2)C(=O)N[C@@H]2CCCc3ccccc32)[C@@H]1/C=C/c1cccc(Br)c1`, the growth is 31%.

Take `Cc1nc2nc(N)nc(N)c2nc1C`: the growth is 78.6%.

As to `COc1cnc2c(c1)C(=O)c1c-2n(CCCBr)c(=O)c2cc([N+](=O)[O-])ccc12`, the growth was -10.8% (active).

On to `COc1ccc(-n2cc(-c3ccccc3)c3c(SCC(=O)N/N=C/c4ccc([N+](=O)[O-])cc4)ncnc32)cc1`, for which the growth is 79.4%.

Regarding `O=C(O)c1cn(C2CC2)c2cc(N3CCN(Cc4nc5c(cnn5-c5ccc([N+](=O)[O-])cc5)c(=O)[nH]4)CC3)c(F)cc2c1=O`, the growth was 71.8%.

On to `CCOC(=O)c1cnc2ccc(OC)cc2c1Nc1cccc(S(=O)(=O)NC)c1`, for which the growth was 93.6%.

Turning to `CCN(CC)CCCC(C)NCCCNc1cccc2cccnc12` (centres undefined), the growth was 72.2%.

As for `COc1ccc(C/C(C)=C(\c2ccc(Cl)cc2)c2ccc(OCCN3CCCCCC3)cc2)cc1`, the growth is 67.9%.

On to `C=C1C(=O)O[C@H]2[C@H]1CC/C(Cn1cc(Cn3ccc4cc(Cl)ccc43)nn1)=C\CC[C@@]1(C)O[C@@H]21`, for which the growth is -100% (active).
